# Experimental data taken from the supplement of paper PMC9801561.
# ± gives the standard deviation of the averaged measurements.
# System: Escherichia coli Nissle 1917
# Experiment: area under OmniLog respiration curve over 48 h (OmniLog units x h); higher = more growth / nutrient utilisation; extreme values may be limits of the assay
# Settings: nutrient role: C-Source, carbohydrate; incubation: 48 h, 37 °C
# 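Wherever DuctApe activity index of respiration/growth curve (0 no growth to 9 maximum) is given: biolog PM4 phosphorus and sulfur plates, tetrazolium violet dye reduction read in the OmniLog every 15 min, kinetic curves scored by DuctApe, each plate run in triplicate.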
row,SMILES,area under OmniLog respiration curve
1,OC[C@@H](O)C(O)[C@H](O)CO [D-Arabitol],4.72
2,OC[C@H]1O[C@H](OC[C@H]2O[C@H](OC[C@H]3O[C@H](O[C@]4(CO)O[C@H](CO)[C@@H](O)[C@@H]4O)[C@H](O)[C@@H](O)[C@@H]3O)[C@H](O)[C@@H](O)[C@H]2O)[C@H](O)[C@@H](O)[C@H]1O [Stachyose],433 ± 380
3,Nc1ncnc2c1ncn2[C@H]1C[C@H](O)[C@@H](CO)O1 [2`-Deoxyadenosine],8940 ± 560
4,OC[C@H]1O[C@H](O[C@H]2O[C@H](CO)[C@@H](O)[C@H](O)[C@H]2O)[C@H](O)[C@@H](O)[C@@H]1O [D-Trehalose],8920 ± 460
5,CO[C@@H]1O[C@H](CO)[C@@H](O)[C@H](O)[C@H]1O [b-Methyl-D-Glucoside],6700 ± 470

# Same assay, conditions: nutrient role: C-Source, carboxylic acid; incubation: 48 h, 37 °C
row,SMILES,area under OmniLog respiration curve
1,CCC(=O)O [Propionic acid],7450 ± 300
2,O=C1O[C@@H]([C@H](O)CO)[C@H](O)[C@H]1O [D-Galactonic acid-g-Lactone],8410 ± 840
3,O=C(O)/C=C/C(=O)O [Fumaric acid],8610 ± 570
4,C[C@@H](O)CC(=O)O [b-Hydroxybutyric acid],186 ± 53
5,O=C(O)[C@H]1OC(O)[C@H](O)[C@@H](O)[C@H]1O (stereo partly drawn) [D-Galacturonic acid],10200 ± 880
6,O=C(O)CCCCCCCCC(=O)O [Sebacic acid],4.72
7,O=C1CC[C@@H](C(=O)O)O1 [a-Hydroxyglutaric acid-g-Lactone],4.72
8,NC(=O)CCC(=O)O [Succinamic acid],9.14 ± 6

# Same assay, conditions: nutrient role: sole nitrogen source (pyruvate carbon); incubation: 48 h, 37 °C
row,SMILES,area under OmniLog respiration curve
1,Nc1nc2c(ncn2[C@@H]2O[C@H](CO)[C@@H](O)[C@H]2O)c(=O)[nH]1 [Guanosine],442 ± 580
2,NCC(=O)N[C@@H](CCC(N)=O)C(=O)O,8900 ± 1400
3,O=c1[nH]c(=O)c2nc[nH]c2[nH]1 [Xanthine],2650 ± 1100
4,O=c1cc[nH]c(=O)[nH]1 [Uracil],103 ± 170
5,Nc1[nH]cnc2ncnc1-2 [Adenine],5810 ± 860
6,Nc1cc[nH]c(=O)n1 [Cytosine],5890 ± 1100
7,CSCC[C@H](N)C(=O)N[C@@H](C)C(=O)O,6410 ± 1200
8,NCCCCN=C(N)N [Agmatine],336 ± 570
9,CCCCN [N-Butylamine],5.65 ± 1.6

# Same assay, conditions: nutrient role: sole phosphorus source (pyruvate carbon); incubation: 48 h, 37 °C
row,SMILES,area under OmniLog respiration curve
1,O=P(O)(O)OC[C@H]1OC(O)[C@@H](O)[C@@H](O)[C@@H]1O (stereo partly drawn) [D-Mannose-6-Phosphate],8540 ± 570
2,Nc1nc2c(ncn2[C@@H]2O[C@H](CO)[C@@H](OP(=O)(O)O)[C@H]2O)c(=O)[nH]1 [Guanosine 3`-Monophosphate],9730 ± 510
3,N[C@H](COP(=O)(O)O)C(=O)O [O-Phospho-D-Serine],9260 ± 670
4,N[C@@H](Cc1ccc(OP(=O)(O)O)cc1)C(=O)O [O-Phospho-L-Tyrosine],8920 ± 320
5,C[C@@H](OP(=O)(O)O)[C@H](N)C(=O)O [O-Phospho-L-Threonine],9330 ± 620
6,O=P(O)(O)OP(=O)(O)O [Pyrophosphate],9320 ± 480
7,O=c1ccn([C@@H]2O[C@H](CO)[C@@H](OP(=O)(O)O)[C@H]2O)c(=O)[nH]1 [Uridine 3`-Monophosphate],9010 ± 750

# Same assay, conditions: nutrient role: sole sulfur source (pyruvate carbon); incubation: 48 h, 37 °C
row,SMILES,area under OmniLog respiration curve
1,CC(=O)N[C@@H](CS)C(=O)O [N-Acetyl-L-Cysteine],55.4 ± 54
2,CSCC[C@@H](N)C(=O)O [D-Methionine],4590 ± 230
3,OC[C@H]1O[C@@H](S)[C@H](O)[C@@H](O)[C@@H]1O [1-Thio-b-D-Glucose],1240 ± 430
4,N[C@H](CS)C(=O)O [D-Cysteine],7100 ± 110
5,N[C@@H](CCC(=O)N[C@@H](CS)C(=O)NCC(=O)O)C(=O)O [Glutathione],1690 ± 30
6,O=S(=O)(O)CCO [2-Hydroxyethane Sulfonic acid],7790 ± 450
7,C[C@H](CCC(=O)NCCS(=O)(=O)O)[C@H]1CC[C@H]2[C@@H]3[C@H](O)C[C@@H]4C[C@H](O)CC[C@]4(C)[C@H]3C[C@H](O)[C@]12C [Taurocholic acid],2500 ± 890

# System: Escherichia coli Nissle 1917
# Experiment: DuctApe activity index of respiration/growth curve (0 no growth to 9 maximum) (index 0-9); higher = more growth / nutrient utilisation, active = 3 or more; extreme values may be limits of the assay
# Settings: nutrient role: C-Source, carbohydrate; incubation: 48 h, 37 °C
row,SMILES,DuctApe activity index
1,OC[C@@H](O)C(O)[C@H](O)CO [D-Arabitol],0 (inactive)
2,OC[C@H]1O[C@H](OC[C@H]2O[C@H](OC[C@H]3O[C@H](O[C@]4(CO)O[C@H](CO)[C@@H](O)[C@@H]4O)[C@H](O)[C@@H](O)[C@@H]3O)[C@H](O)[C@@H](O)[C@H]2O)[C@H](O)[C@@H](O)[C@H]1O [Stachyose],1.33 (inactive)
3,Nc1ncnc2c1ncn2[C@H]1C[C@H](O)[C@@H](CO)O1 [2`-Deoxyadenosine],8.67 (active)
4,OC[C@H]1O[C@H](O[C@H]2O[C@H](CO)[C@@H](O)[C@H](O)[C@H]2O)[C@H](O)[C@@H](O)[C@@H]1O [D-Trehalose],8.67 (active)
5,CO[C@@H]1O[C@H](CO)[C@@H](O)[C@H](O)[C@H]1O [b-Methyl-D-Glucoside],7.33 (active)

# Same assay, conditions: nutrient role: C-Source, carboxylic acid; incubation: 48 h, 37 °C
row,SMILES,DuctApe activity index
1,CCC(=O)O [Propionic acid],8 (active)
2,O=C1O[C@@H]([C@H](O)CO)[C@H](O)[C@H]1O [D-Galactonic acid-g-Lactone],8.33 (active)
3,O=C(O)/C=C/C(=O)O [Fumaric acid],8.33 (active)
4,C[C@@H](O)CC(=O)O [b-Hydroxybutyric acid],1 (inactive)
5,O=C(O)[C@H]1OC(O)[C@H](O)[C@@H](O)[C@H]1O (stereo partly drawn) [D-Galacturonic acid],9 (active)
6,O=C(O)CCCCCCCCC(=O)O [Sebacic acid],0 (inactive)
7,O=C1CC[C@@H](C(=O)O)O1 [a-Hydroxyglutaric acid-g-Lactone],0 (inactive)
8,NC(=O)CCC(=O)O [Succinamic acid],0 (inactive)
